Here are results for 20 compounds from PubChem BioAssay (NCI).

Assay [1] can be described thus: NCI Yeast Anticancer Drug Screen. Data for the rad50 strain (AID 155).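 Also: 0% = growth of vehicle-only cultures of the same strain.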 To be noted: S. cerevisiae rad50 strain growth inhibition; at 50.0 µM; active compounds read high. An outline of the steps: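 Growth of the mutant yeast was measured after compound exposure and referenced to vehicle-treated cultures.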
Assay [2] can be described thus: NCI Yeast Anticancer Drug Screen. Data for the mec2-1 strain (AID 157). The conditions noted are these: S. cerevisiae mec2-1 strain, at 50.0 µM, active compounds read high. An outline of the steps: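 mec2-1 yeast strain, carrying an alteration in DNA damage repair or cell cycle control, was exposed to compounds; growth inhibition was measured relative to vehicle-treated controls.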

Assay [3] in a line: NCI Yeast Anticancer Drug Screen. Data for the sgs1 mgt1 strain (AID 161).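 Also: 0% = growth of cultures given vehicle only.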 The conditions noted are these: S. cerevisiae sgs1 mgt1 strain, at 50.0 µM, active compounds read high. An outline of the steps:
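This yeast growth screen uses a strain with defined DNA-repair lesions; compound-treated growth is compared with vehicle-treated growth.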

The nature of assay [4]: NCI Yeast Anticancer Drug Screen. Data for the cln2 rad14 strain (AID 165).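 Also: 0% = growth equal to vehicle treated cultures.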 To be noted: S. cerevisiae cln2 rad14 strain, at 50.0 µM, active compounds read high. An outline of the steps: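 Yeast carrying cln2 and rad14 alterations (cell cycle control and DNA damage repair) were exposed to compounds. Growth inhibition was measured against vehicle-treated controls.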
Assay [5] is described as follows: NCI Yeast Anticancer Drug Screen. Data for the bub3 strain (AID 167). To be noted: S. cerevisiae bub3 mutant strain, at 50.0 µM, active compounds read high. An outline of the steps:
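Whole-cell yeast assay. The mutant strain was incubated with compounds, and growth inhibition was determined by comparison with vehicle-treated cells.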

Assay [6] in a line: NCI Yeast Anticancer Drug Screen. Data for the mlh1 rad18 strain (AID 175). To be noted: S. cerevisiae mlh1 rad18 strain growth inhibition; at 50.0 µM; active compounds read high. An outline of the steps: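 Growth inhibition of the yeast strain was measured after compound exposure and expressed relative to vehicle-treated controls. The strain carries defined defects in DNA damage repair.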

The panel holds about 79,000 compounds, 15% with a hit somewhere; the sample as a whole holds those more often. A number with no mark means an inactive call. Activity calls are given as the source filed them. Rule as the data show it: active = growth inhibition above about 70%; inactive = the rest.

For the compound `CCCCCCNC(C)=O`, the growth inhibition was 13.6% in assay [1]; 5.7% in assay [2]; 11.9% in assay [3]; 5.7% in assay [4]; -5.5% in assay [5]; -0.55% in assay [6].

As for `COc1cccc2c(=O)oc(-c3ccc(C(C)(C)C)cc3)nc12`, the growth inhibition in assay [1] was 16.4%; in assay [2] it was 8.8%; in assay [3] it was 18.4%; in assay [4] it was 1.3%; in assay [5] it was 13.4%; in assay [6], 30.9%.

In the case of `NC(=O)c1cc2ccccc2[n+](Cc2ccc(F)cc2)c1`, the growth inhibition was -0.2% in assay [1]; 0.4% in assay [2]; 6.45% in assay [3]; -49.1% in assay [4]; 4.9% in assay [5]; -6.95% in assay [6].

As to `CN(C)CC1C2CCC(C2)C1O` (stereo not given), the growth inhibition in assay [1] was 2.2%; in assay [2], -20.6%; in assay [3], -7.7%; in assay [4], 8%; in assay [5], -11.7%; in assay [6], 4.4%.

Turning to `CN1C(C)(C)CC(O)(C(O)(c2ccccc2)c2ccccc2)CC1(C)C`, the growth inhibition in assay [1] was 10.4%; in assay [2], -9.35%; in assay [3] it was -14.6%; in assay [4], -14%; in assay [5], -11.2%; in assay [6], 3.7%.

Regarding `CN(C)c1ccc(-c2c(C#N)c(O)n(NS(=O)(=O)c3ccccc3)c(=O)c2C#N)cc1`, the growth inhibition was -28.9% in assay [1]; -10.7% in assay [2]; -14.2% in assay [3]; 13.9% in assay [4]; -21.4% in assay [5]; -14.2% in assay [6].

`C/C=C\C(=O)OCC(C)COC(=O)/C=C/C` (stereo not given): the growth inhibition was 21.7% in assay [1]; 15.9% in assay [2]; 4.9% in assay [3]; 9.4% in assay [4]; 2.65% in assay [5]; 6.65% in assay [6].

On to `CCCCCCCC(C(=O)O)C(=O)O`, for which the growth inhibition is -2.1% in assay [1]; 0.4% in assay [2]; 10.3% in assay [3]; 10.3% in assay [4]; -2.5% in assay [5]; 11.5% in assay [6].

Take `CN(C)CCSc1n[nH]c(=O)[nH]c1=O`: the growth inhibition in assay [1] was 2.4%; in assay [2], -6.35%; in assay [3] it was -7.35%; in assay [4] it was -23.4%; in assay [5], -16.1%; in assay [6], -3.45%.

For `Cc1ccc2cccc(-c3cccc4ccccc34)c2n1`, the growth inhibition is 5.3% in assay [1]; 7.9% in assay [2]; 3.4% in assay [3]; -0.05% in assay [4]; -2.35% in assay [5]; 28.8% in assay [6].

As to `O=C1c2cc3c(cc2C(=O)c2ncccc21)CCCC3`, the growth inhibition was 64.7% in assay [1]; 48.4% in assay [2]; 62.1% in assay [3]; 10.3% in assay [4]; 71.1% (active) in assay [5]; 76.1% (active) in assay [6].

Consider `O=C1NC(=S)SC1=C1CCCCC1`, for which the growth inhibition in assay [1] is 22.9%; in assay [2] it was 42.5%; in assay [3], 41.6%; in assay [4], 34.5%; in assay [5] it was 37.9%; in assay [6], 28.2%.

Take `C=C(Br)CN1CCC2(c3ccccc3)C(=O)C([Se]c3ccccc3)CCC12` (stereo not given): the growth inhibition is -5.45% in assay [1]; 8.15% in assay [2]; 8.9% in assay [3]; -7.25% in assay [4]; -1.35% in assay [5]; -0.95% in assay [6].

Regarding `Cc1ccc(CS(=O)(=O)c2ccc(C)cc2)cc1`, the growth inhibition was -3.3% in assay [1]; -0.45% in assay [2]; -4.2% in assay [3]; -36.8% in assay [4]; -22.9% in assay [5]; -2.35% in assay [6].

Regarding `O=C(O)c1nccc2c([N+](=O)[O-])cccc12`, the growth inhibition in assay [1] is -2.4%; in assay [2], 6.4%; in assay [3] it was 16.6%; in assay [4], -13.5%; in assay [5] it was -4.4%; in assay [6] it was -12.9%.

For `C=C(CCC(Cl)C(COS(=O)(=O)c1ccc(C)cc1)OC(CCCO[Si](c1ccccc1)(c1ccccc1)C(C)(C)C)OCC)[Si](C)(C)C` (stereo not given), the growth inhibition is 68.2% in assay [1]; 65.7% in assay [2]; 60.6% in assay [3]; 69.1% in assay [4]; 73% (active) in assay [5]; 58.4% in assay [6].

On to `CC(c1ccccc1)C(C)c1ccccc1` (stereo not given), for which the growth inhibition in assay [1] is 12.7%; in assay [2] it was -10.2%; in assay [3], -16.6%; in assay [4], -72.5%; in assay [5] it was 7.6%; in assay [6] it was -8.65%.

As for `COc1c2ccoc2c(S(=O)(=O)Nc2ccc(Cl)cc2)c2oc(C)cc(=O)c12`, the growth inhibition in assay [1] was 4.7%; in assay [2] it was -29.9%; in assay [3], -13.9%; in assay [4] it was -8.15%; in assay [5], -11.8%; in assay [6] it was -24.8%.

For the compound `NC(=O)c1ccccc1N1CCCCC1`, the growth inhibition in assay [1] was 16.7%; in assay [2], -0.2%; in assay [3], 36%; in assay [4], 21.5%; in assay [5] it was 32.5%; in assay [6], 22.4%.

On to `Cc1ccc(C2=Nn3c(nc4sc(C)c(C)c4c3=O)SC2)cc1`, for which the growth inhibition in assay [1] was -27.9%; in assay [2], -3.25%; in assay [3], -23.1%; in assay [4] it was 6.15%; in assay [5] it was -22.1%; in assay [6], -10.6%.
